# Compound activity deposited in PubChem by several laboratories.
# This is a sample that favours compounds with a hit; in the whole collection about 3% have one here.
# DAGLB inhibitor = diacylglycerol lipase beta (human) inhibition; Q8NCG7; HEK293T DAGLB membrane lysate, EnzChek fluorogenic substrate; inhibition, % at 5.17 µM; 0.059% of 340,000 active; AID 504411; in the data active means inhibition above about 34%;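 further: 0% = enzyme with vehicle and 100% = wells lacking enzyme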
# ATG4B inhibitor = inhibitors of human ATG4B cysteine protease; Q9Y4P1; ATG4B cleavage of LC3-PLA2, NBD-HPC fluorescence, 1 h; inhibition, % at 8.33 µM; 0.51% of 340,000 active; AID 504462; in the data active means inhibition above about 40%
# Target sequence (Q9Y4P1 whole entry, looked up): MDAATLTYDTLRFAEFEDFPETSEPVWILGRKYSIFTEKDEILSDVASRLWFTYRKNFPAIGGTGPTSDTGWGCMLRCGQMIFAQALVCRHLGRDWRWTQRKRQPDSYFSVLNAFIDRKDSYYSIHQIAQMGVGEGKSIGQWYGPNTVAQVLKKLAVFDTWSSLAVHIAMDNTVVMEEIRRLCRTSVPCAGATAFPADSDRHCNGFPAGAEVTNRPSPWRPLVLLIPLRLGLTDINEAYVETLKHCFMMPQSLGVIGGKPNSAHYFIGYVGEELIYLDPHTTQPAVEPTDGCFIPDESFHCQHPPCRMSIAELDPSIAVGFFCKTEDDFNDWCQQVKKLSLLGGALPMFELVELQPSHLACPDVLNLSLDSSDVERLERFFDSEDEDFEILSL
# PAFAH1B3 FP inh = blocks human PAF acetylhydrolase 1B catalytic subunit 3; inhibition, % at 3.39 µM; 0.28% of 340,000 active; Q15102; recombinant PAFAH1B3, FP-rhodamine probe, fluorescence polarization;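 active means inhibition above the screen-wide average of all tested compounds plus 3 SD, cut at about 25% in these data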;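 further: 0% = enzyme with DMSO only and 100% = wells lacking PAFAH1B3 protein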
# PAFAH1B2 inh = blocks human PAF acetylhydrolase 1b catalytic subunit 2; 1.2% of 340,000 active; recombinant PAFAH1B2, FP-rhodamine activity probe, fluorescence polarization; inhibition, % at 3.39 µM; P68402;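 active means inhibition above the mean of all tested compounds plus 3 SD, cut at about 24% in these data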;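 further: 0% = enzyme with DMSO and 100% = wells lacking PAFAH1B2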
# Target sequence (P68402 whole entry, looked up): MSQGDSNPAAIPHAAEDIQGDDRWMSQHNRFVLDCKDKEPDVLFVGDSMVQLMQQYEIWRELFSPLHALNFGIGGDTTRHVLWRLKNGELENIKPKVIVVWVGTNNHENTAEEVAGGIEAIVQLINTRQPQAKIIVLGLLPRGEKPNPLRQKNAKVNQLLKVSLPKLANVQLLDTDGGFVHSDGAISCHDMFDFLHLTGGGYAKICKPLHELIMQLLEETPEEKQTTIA
# pPAFAH FP inh = pPAFAH (human) enzyme inhibition | Q13093 | recombinant pPAFAH, FP-rhodamine probe fluorescence polarization | inhibition, % at 3.39 µM | 1.5% of 330,000 active | AID 463082;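 active means inhibition above the mean inhibition across the screen plus 3 SD, cut at about 25% in these data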;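 further: inhibitors block binding of the rhodamine activity-based probe so polarization drops; 0% = enzyme with DMSO and 100% = wells lacking pPAFAH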
# PAFAH2 FP inh = PAFAH2 (human) inhibition; Q99487; recombinant PAFAH2, FP-rhodamine activity probe, fluorescence polarization; inhibition, % at 3.39 µM; 0.99% of 340,000 active; AID 492956;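 active means inhibition above the mean over all tested compounds plus 3 SD, cut at about 30% in these data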;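 further: inhibitors block probe labeling of enzyme so polarization drops; 0% = enzyme with DMSO and 100% = wells lacking PAFAH2 protein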
# pPAFAH confirm = confirmation of human plasma PAF acetylhydrolase (pPAFAH) inhibitors; inhibition, % at 3.39 µM; recombinant pPAFAH, FP-Rh probe fluorescence polarization; shares compounds with pPAFAH FP inh; 72% of 2,300 active;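 active means mean inhibition of the triplicate above the hit cutoff set for the earlier primary screen, cut at about 25% in these data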;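 further: 0% = enzyme with DMSO and 100% = wells lacking pPAFAH enzyme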
# The depositor's hits bear a star; · = not tested or not shown.
SMILES,DAGLB inhibitor,ATG4B inhibitor,PAFAH1B3 FP inh,PAFAH1B2 inh,pPAFAH FP inh,PAFAH2 FP inh,pPAFAH confirm
NCCCCNCCCN,2,-2,14,3,62*,-4,0
Cc1ccc(OC(=O)c2sc(Cl)nc2C)cc1C,-4,6,4,5,0,7,·
CCOc1ccc(C(C)=O)cc1COC(=O)c1ccccc1C(=O)N(C)Cc1ccccc1,-3,-9,-3,1,·,6,·
COc1cccc(/C=C2\SC(=O)NC2=O)c1OCc1ccc(C(=O)O)cc1,4,13,14,11,-2,6,·
CC(C)=CCC/C(C)=C/CNC(=O)C[C@H]1C[C@H](C(=O)N2CCOCC2)[C@@]2(CCC3CCCC3)c3[nH]c4cc(CCC(=O)N(C)C)ccc4c3CCN2C1=O,4,-8,7,6,39*,2,27*
O=S1(=O)N=C(N/N=C/c2ccccn2)c2ccccc21,0,-2,16,1,76*,2,2
COc1ccc(/C=C2\SC(=Nc3ccccc3Cl)NC2=O)c(OC)c1,3,·,·,·,·,·,·
COc1ccc(-n2ncc3c(=O)n(CC(=O)NC(C)C)cnc32)cc1,-1,0,-1,5,36*,4,2
CCOC(=O)C1=C(COC(=O)c2sccc2C)NC(=O)NC1C (stereo not drawn),1,-1,12,7,1,0,·
Cc1cccc(N/N=C/c2ccc(O)c(O)c2O)c1,6,-9,8,-3,45*,7,44*
CCCCCCc1nc2c(=O)[nH]c3ccccc3c2o1,1,-2,5,6,1,3,·
Cc1ccc(NS(=O)(=O)c2cccc(C(=O)N/N=C/c3c(C)nn(-c4ccccc4)c3N3CCCC3)c2)c(C)c1,4,16,8,-8,58*,-1,35*
O=C(CN1CCN(S(=O)(=O)c2ccc(F)cc2)CC1)NC1CCCC1,-1,7,3,11,1,3,·
CCN(CC)c1ccc(NS(=O)(=O)c2ccc(-c3ccc(=O)[nH]n3)o2)c(C)c1,3,-10,2,6,68*,10,50*
Cc1nc(-c2ccc(O)c(O)c2)cs1,1,-7,10,7,35*,-4,6
Cc1ccc(NS(=O)(=O)c2ccc(N3CCN(c4ccc(O)cc4)CC3)c([N+](=O)[O-])c2)c(C)c1,11,-7,1,3,57*,17,46*
CCC(C)N(C(=O)CSc1nnc2ccccn12)C1CCS(=O)(=O)C1 (stereo not drawn),-1,-8,4,3,·,4,·
S=C(NCCN1CCOCC1)N/N=C/c1cccs1,-1,3,5,1,3,-7,·
COc1ccc(-c2coc3cc(OC(=O)N4CCOCC4)ccc3c2=O)cc1,-6,-7,5,-8,51*,7,43*
O=C(NCc1ccc(F)cc1)c1c2c(nc3ccccc13)CCC2,4,6,2,5,36*,5,25*
COC(=O)c1[nH]c2ccccc2c1NC(=O)c1c(F)cccc1F,-1,-5,2,-6,7,-4,·
O=C(C=Cc1ccccc1)CC(c1ccccc1)N1CCOCC1 (stereo not drawn),-5,0,2,-2,·,7,·
Cc1cccc(C)c1OCC(=O)N/N=C/C=C/c1ccco1,4,1,10,2,3,10,·
Cc1csc(N/N=C/c2ccc(O)c([N+](=O)[O-])c2)n1,12,-4,26*,12,40*,26,11
CCOc1cccc(=O)c2c(C)n(-c3ccc(C(=O)O)cc3)c(C)c12,1,12,6,3,38*,8,21
SMILES,DAGLB inhibitor,ATG4B inhibitor,PAFAH1B3 FP inh,PAFAH1B2 inh,pPAFAH FP inh,PAFAH2 FP inh,pPAFAH confirm
COC(=O)c1ccc(CNC(=O)COC(=O)C2CC3C=CC2C3)cc1 (stereo not drawn),2,-8,9,2,3,5,·
COc1cc(-c2nc(-c3cccnc3)no2)cc(OC)c1OC,-2,20,7,7,40*,3,2
O=C1C2CCCN2C(=O)N1CCCN1CCN(c2cccc(Cl)c2)CC1 (stereo not drawn),0,0,9,5,14,5,·
Cc1cc2nc3c(=O)[nH]c(=S)[nH]c3nc2cc1NC(=O)C(F)(F)F,-38,-2,9,5,79*,-1,5
Cc1cccc(S(=O)(=O)Nc2ccc(-c3cn4ccccc4n3)cc2)c1,2,-3,2,2,35*,12,22
Cc1nc2cc(-c3ccsc3-n3c(C)ccc3C)[nH]n2c(=O)c1Cl,14,14,6,3,55*,84*,47*
CN(C)/C=C/C(=O)/C=C/c1ccc(Cl)cc1Cl,5,6,4,5,38*,9,4
O=C(O)c1cc(O)c2c(c1)C(=O)c1cc(O)cc(O)c1C2=O,4,-5,17,16,35*,13,24
CN(C(=O)c1cc(COc2ccc(F)cc2Cl)on1)C1CCOC1 (stereo not drawn),4,·,·,·,·,·,·
CCC(c1ccccc1)c1nc(-c2cccnc2)no1 (stereo not drawn),-3,5,0,17,5,5,·
C=CC(C)(C)c1c(O)c(CC=C(C)C)c(O)c2c(=O)c3ccc(O)c(O)c3oc12,19,18,16,3,45*,-27,49*
Cc1cc(/C=C2/SC(=S)N(c3cccc(C(F)(F)F)c3)C2=O)c(C)n1-c1cccnc1,3,-16,-6,0,44*,24,42*
COc1cccc(NC(=O)Nc2cc(C(=O)NC(C)C)ccc2N2CC3CC(C2)c2cccc(=O)n2C3)c1 (stereo not drawn),2,-7,3,4,74*,21,76*
COCCN(C(=O)c1cc(Cl)nc2ccccc12)c1c(N)n(Cc2ccccc2)c(=O)[nH]c1=O,3,-13,7,-2,-5,-5,·
C[C@H]1CN([C@@H](C)CO)C(=O)c2cccc(NS(=O)(=O)c3ccc(F)cc3)c2O[C@H]1CN(C)Cc1ccc(Cl)c(Cl)c1,2,0,-4,3,37*,2,46*
O=[N+]([O-])c1cccc(N/N=C/c2cccc(O)c2O)c1,18,1,17,-2,60*,8,66*
COCCN=C1Sc2nc3ccc(C)cc3cc2CN1Cc1ccco1,-3,22,-1,6,64*,0,51*
O=S(=O)(Nc1nc2ccccc2nc1Cl)c1ccc(Br)cc1,15,0,2,8,2,-1,·
O=C(O)CN1C(=O)/C(=C\c2cc(Br)ccc2OCc2ccc([N+](=O)[O-])cc2)SC1=S,19,5,8,6,59*,12,58*
Cc1ccccc1OCCSc1nc2ccccc2n1CCC(=O)O,2,-2,14,7,-2,9,·
